Drawing on ChEMBL document CHEMBL3988442, “University of Dundee, Small-Polar-MMV Screening Library” (2021), this text covers Percent Effect for eleven molecules.

For some of these results: Entries with a potency or affinity are not part of this list.

Parameters in all cases: scale not given: direction of the effect not stated beside the values
Assay [1] deals with Protein translocase subunit SecA (Escherichia coli (strain K12)) (UniProt P10408). Briefly: Assay to Identify E. coli SecA ATPase Inhibitors. To be noted: 30 µM. It counts as functional.
In assay [2] the target is T1, Ubiquitin-activating enzyme e1, putative (Leishmania donovani (strain BPK282A1)) (UniProt E9BSI1).
T1 sequence (whole entry): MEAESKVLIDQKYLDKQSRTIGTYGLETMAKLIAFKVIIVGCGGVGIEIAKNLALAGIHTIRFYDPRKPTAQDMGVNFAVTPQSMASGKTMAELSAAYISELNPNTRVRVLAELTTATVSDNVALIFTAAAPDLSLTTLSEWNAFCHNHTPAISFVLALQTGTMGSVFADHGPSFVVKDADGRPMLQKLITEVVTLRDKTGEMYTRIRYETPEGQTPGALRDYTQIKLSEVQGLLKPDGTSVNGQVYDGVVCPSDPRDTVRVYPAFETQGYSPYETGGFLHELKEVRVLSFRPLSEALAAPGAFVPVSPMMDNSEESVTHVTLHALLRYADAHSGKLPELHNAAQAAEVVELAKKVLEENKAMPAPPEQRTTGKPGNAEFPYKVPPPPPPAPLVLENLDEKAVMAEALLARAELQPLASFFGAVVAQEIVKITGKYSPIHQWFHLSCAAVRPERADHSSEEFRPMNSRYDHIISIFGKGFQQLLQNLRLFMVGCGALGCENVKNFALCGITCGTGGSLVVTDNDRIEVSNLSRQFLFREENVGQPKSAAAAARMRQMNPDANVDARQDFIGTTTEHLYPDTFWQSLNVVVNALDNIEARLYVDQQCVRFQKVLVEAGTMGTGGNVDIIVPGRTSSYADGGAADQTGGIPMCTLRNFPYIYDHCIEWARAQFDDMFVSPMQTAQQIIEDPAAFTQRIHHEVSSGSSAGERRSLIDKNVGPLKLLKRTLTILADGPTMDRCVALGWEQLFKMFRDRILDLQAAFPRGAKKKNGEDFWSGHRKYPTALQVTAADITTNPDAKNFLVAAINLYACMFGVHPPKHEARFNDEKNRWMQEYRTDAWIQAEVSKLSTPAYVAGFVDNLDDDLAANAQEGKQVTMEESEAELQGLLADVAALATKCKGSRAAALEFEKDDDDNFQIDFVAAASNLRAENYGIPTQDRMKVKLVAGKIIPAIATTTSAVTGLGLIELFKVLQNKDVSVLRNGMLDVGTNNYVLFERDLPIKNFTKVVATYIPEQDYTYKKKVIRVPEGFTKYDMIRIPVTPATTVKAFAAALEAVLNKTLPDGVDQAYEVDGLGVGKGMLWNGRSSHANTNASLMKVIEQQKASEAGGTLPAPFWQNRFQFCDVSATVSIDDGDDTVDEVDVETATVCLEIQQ
In words: Leishmania donovani Ubiquitin Activating Enzyme (LdE1). The format is functional. To be noted: 30 µM.

In assay [3] the target is AMP-activated protein kinase, AMPK (Homo sapiens) (UniProt P54646+O43741+P54619+Q9UGJ0+Q9Y478+Q13131+Q9UGI9). Briefly: AMP-dependent Kinase enzyme assay. An in vitro enzyme assay that detects ADP turnover that is directly proportional to AMPK activity. This uses naive AMPK that is activated during the assay with MK-8722. The format is functional. To be noted: 30 µM.
In assay [4] the target is Sialic acid-binding Ig-like lectin 9 (Homo sapiens) (UniProt Q9Y336). Briefly: Hs-Siglec9 ALPHAscreen SOP 20170721. To be noted: 10 µM. Background: In Alpha technology, singlet oxygen from a donor bead excites a nearby acceptor bead.
Another assay concerns Trypanosoma cruzi. Briefly: Trypanosoma cruzi phosphomannomutase and mannose-1-phosphate guanylyltransferase assay. The format is functional. To be noted: 10 µM.
In assay [5] the target is T2, Arginase-2, mitochondrial (Homo sapiens) (UniProt P78540).
T2 sequence (whole entry): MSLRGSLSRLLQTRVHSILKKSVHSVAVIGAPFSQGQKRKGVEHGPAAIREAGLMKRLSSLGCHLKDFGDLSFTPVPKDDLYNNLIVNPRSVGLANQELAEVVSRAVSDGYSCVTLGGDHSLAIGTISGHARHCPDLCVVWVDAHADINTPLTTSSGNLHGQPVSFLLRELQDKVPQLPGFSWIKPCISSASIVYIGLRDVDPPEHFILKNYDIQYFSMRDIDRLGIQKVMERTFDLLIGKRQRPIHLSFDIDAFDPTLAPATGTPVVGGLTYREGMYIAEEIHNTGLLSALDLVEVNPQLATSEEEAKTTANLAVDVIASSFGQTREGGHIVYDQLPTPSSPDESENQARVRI
In words: in vitro enzyme assay to detect the production of urea directly proportional to the activity of Arginase II. Also: in the data most compounds retested in dose-response had high values. To be noted: 33.3 µM. It counts as functional.

Assay [6] concerns the target T3, Proteasome subunit beta (Trypanosoma cruzi) (UniProt O96673).
T3 sequence (whole entry): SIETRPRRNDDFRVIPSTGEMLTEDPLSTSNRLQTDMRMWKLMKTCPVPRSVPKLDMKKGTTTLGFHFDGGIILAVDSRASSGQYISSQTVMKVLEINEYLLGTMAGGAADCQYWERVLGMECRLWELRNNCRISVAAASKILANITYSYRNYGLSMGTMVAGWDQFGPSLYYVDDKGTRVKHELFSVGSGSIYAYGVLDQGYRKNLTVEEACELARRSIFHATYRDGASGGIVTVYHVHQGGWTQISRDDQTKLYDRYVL
Briefly: Trypanosoma cruzi proteasome chymotrypsin-like activity (TcProtChymo) assay. Also: in the data most compounds retested in dose-response had high values. It counts as functional. To be noted: 9.37 µM.

For the next assay, the species on record is Homo sapiens. Briefly: To identify inhibition of the IFN signalling (Jak-Stat) pathway via expression of an eGFP reporter gene under the control of an IFN-stimulated response element (ISRE) containing MxA promoter. The format is functional. To be noted: 30 µM. (A reporter such as luciferase makes a cellular process visible.)
Assay [7] has as its target T4, Tyrosyl-tRNA synthetase, putative (Trypanosoma cruzi (strain CL Brener)) (UniProt Q4DSP6).
T4 sequence (whole entry): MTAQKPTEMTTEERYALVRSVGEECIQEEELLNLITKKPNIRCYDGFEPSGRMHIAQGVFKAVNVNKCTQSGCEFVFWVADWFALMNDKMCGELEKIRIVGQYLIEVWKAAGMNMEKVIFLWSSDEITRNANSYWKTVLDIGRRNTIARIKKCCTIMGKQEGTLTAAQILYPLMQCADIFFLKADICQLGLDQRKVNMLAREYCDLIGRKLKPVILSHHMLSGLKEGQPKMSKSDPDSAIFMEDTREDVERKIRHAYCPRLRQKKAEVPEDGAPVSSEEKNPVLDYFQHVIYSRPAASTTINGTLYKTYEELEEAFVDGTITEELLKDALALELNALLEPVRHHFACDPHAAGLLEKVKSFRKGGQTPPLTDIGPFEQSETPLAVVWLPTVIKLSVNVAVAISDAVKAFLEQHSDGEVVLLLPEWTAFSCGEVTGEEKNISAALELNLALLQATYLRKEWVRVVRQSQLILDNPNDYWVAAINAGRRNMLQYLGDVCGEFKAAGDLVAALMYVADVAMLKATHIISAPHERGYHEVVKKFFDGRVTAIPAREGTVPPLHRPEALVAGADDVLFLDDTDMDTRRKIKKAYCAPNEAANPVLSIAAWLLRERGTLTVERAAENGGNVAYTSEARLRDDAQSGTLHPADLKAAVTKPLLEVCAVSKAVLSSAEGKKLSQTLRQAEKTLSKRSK
Briefly: Trypanosoma cruzi tyrosyl tRNA synthetase (TcYRS) _High Tyrosine SOP. Also: in the data most compounds retested in dose-response had high values. It counts as functional. To be noted: 30 µM.

The target in assay [8] is T4, Tyrosyl-tRNA synthetase, putative (Trypanosoma cruzi (strain CL Brener)). In words: Trypanosoma cruzi tyrosyl tRNA synthetase (TcYRS) SOP. The format is functional. To be noted: 30 µM.
Assay [9] has as its target Chromo domain-containing protein 1 (Saccharomyces cerevisiae (strain ATCC 204508 / S288c) (Baker's yeast)) (UniProt P32657). Briefly: ScCHD-1 Enzyme Inhibition Assay. Also: in the data most compounds retested in dose-response had high values. It counts as functional. To be noted: 30 µM.

Sequence of Sialic acid-binding Ig-like lectin 9 (Homo sapiens) (Q9Y336 whole entry): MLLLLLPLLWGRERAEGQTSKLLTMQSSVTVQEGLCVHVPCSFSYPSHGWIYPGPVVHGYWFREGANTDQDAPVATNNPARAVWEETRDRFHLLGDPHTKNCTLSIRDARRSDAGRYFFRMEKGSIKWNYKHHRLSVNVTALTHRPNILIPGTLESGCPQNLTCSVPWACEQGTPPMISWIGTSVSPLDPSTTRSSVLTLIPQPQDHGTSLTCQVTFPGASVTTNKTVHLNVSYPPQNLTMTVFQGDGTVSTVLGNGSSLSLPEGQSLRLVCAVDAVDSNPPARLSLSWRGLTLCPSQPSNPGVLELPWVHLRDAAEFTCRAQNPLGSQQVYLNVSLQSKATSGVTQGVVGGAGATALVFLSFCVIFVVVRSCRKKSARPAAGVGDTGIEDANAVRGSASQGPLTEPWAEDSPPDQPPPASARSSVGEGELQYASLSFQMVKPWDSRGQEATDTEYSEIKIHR
Sequence of Protein translocase subunit SecA (Escherichia coli (strain K12)) (P10408 whole entry): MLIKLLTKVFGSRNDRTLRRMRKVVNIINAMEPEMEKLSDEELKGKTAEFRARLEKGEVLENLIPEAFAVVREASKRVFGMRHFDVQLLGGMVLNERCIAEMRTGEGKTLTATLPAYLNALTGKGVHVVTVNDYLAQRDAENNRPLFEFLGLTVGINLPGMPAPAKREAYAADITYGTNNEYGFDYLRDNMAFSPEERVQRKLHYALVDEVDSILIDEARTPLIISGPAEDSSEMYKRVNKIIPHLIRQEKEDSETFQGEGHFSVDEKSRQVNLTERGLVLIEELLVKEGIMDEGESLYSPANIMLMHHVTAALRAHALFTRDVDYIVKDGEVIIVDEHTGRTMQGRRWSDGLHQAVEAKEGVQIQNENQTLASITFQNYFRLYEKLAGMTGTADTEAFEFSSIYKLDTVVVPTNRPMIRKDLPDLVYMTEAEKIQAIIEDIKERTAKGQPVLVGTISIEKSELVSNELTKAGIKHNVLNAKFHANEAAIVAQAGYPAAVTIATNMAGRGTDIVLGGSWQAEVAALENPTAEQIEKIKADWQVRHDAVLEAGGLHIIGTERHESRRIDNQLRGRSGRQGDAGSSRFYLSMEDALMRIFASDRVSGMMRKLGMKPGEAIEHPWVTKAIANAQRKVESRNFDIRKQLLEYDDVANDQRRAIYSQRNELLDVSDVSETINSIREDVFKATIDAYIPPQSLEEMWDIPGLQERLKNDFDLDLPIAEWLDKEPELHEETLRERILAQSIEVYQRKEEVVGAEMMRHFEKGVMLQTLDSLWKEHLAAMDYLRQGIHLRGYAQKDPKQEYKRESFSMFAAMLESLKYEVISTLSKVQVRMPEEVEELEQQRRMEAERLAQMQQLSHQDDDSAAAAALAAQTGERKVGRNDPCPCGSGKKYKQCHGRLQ
Sequence of Chromo domain-containing protein 1 (Saccharomyces cerevisiae (strain ATCC 204508 / S288c) (Baker's yeast)) (P32657 whole entry, the tested form may be a part): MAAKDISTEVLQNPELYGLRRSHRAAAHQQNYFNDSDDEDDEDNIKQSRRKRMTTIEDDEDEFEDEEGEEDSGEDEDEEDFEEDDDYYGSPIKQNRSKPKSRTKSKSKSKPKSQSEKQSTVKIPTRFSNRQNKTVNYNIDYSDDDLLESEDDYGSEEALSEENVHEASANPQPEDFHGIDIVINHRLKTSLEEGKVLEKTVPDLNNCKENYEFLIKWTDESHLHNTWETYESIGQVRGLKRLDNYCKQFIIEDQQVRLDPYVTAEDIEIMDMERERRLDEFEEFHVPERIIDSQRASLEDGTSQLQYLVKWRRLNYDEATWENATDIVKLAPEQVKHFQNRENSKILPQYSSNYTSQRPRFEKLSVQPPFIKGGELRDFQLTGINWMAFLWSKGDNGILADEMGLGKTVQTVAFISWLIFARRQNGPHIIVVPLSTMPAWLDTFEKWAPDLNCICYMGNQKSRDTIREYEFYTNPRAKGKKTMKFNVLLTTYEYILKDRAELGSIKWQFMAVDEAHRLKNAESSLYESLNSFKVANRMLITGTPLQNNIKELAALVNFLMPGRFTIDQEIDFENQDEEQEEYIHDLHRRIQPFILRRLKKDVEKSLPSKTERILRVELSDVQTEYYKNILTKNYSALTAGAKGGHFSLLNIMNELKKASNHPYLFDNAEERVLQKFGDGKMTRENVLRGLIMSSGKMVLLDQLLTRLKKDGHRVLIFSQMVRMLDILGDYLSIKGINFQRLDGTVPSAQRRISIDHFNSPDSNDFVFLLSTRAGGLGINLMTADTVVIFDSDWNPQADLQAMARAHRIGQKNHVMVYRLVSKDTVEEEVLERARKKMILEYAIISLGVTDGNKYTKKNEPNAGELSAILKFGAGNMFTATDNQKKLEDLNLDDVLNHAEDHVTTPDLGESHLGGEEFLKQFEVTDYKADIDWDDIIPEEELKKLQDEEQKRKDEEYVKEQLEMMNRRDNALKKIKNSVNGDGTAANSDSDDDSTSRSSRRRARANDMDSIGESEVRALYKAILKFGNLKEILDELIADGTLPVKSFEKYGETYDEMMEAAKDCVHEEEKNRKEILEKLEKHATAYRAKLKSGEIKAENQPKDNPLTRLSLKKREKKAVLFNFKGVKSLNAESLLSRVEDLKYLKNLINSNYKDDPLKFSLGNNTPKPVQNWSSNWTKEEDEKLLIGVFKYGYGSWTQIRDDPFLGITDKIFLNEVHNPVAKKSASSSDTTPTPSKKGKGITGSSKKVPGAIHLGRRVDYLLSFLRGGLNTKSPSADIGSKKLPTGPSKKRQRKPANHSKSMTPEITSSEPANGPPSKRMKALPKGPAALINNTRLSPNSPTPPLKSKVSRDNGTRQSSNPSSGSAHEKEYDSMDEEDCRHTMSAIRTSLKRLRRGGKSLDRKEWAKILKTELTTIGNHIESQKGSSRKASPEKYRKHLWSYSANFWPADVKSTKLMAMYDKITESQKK

With `CCn1cc(N2Cc3nc(N4CCN(C)CC4)ncc3C2=O)cn1`, the Percent Effect in [1] was -4.57%; in [2], 4%; in assay [3] it was 4.85%; in assay [4] it was 8.98%; with Trypanosoma cruzi it was -1.97%; in [5], -13.2%. For the same molecule, the Percent Effect was 15.2% in assay [6]; -0.771% in the assay listed under Homo sapiens; 6.35% in assay [7]; 12.8% in assay [8]; -11.9% in assay [9].

Turning to `CC(COc1ccc(F)cc1F)NC(=O)NCCN1CCOCC1` (stereo unspecified), the Percent Effect in [1] was -3.66%; in assay [2], 10.5%; in [3], 7.15%; in [4], -1.15%; in the assay on Trypanosoma cruzi, 4.77%; in assay [5], -5.92%. The Percent Effect is 16% in assay [6]; -26.7% in the assay filed under Homo sapiens; 1.06% in assay [7]; 13% in [8]; -2.74% in assay [9].

Consider `CCN(CC)S(=O)(=O)N1CCCC(c2ccc(C(=O)O)cc2)C1` (stereo unspecified), for which the Percent Effect was -1.63% in assay [1]; -2.7% in assay [2]; 0.184% in assay [3]; 8.84% in assay [4]; -4.44% in the assay with Trypanosoma cruzi; -4.76% in [5]. In addition, the Percent Effect in assay [6] is 0.69%; in the assay filed under Homo sapiens, -0.683%; in assay [7] it was 2.65%; in assay [8] it was 0%; in [9] it was -0.737%.

Take `CCC(CC)c1cc(CNC(=O)N2CCCC(N(C)C)C2)on1` (stereo unspecified): the Percent Effect in [1] was -3.85%; in assay [2], 8.11%; in assay [3], -7.08%; in assay [4], 17.6%; with Trypanosoma cruzi, 6.55%; in [5], 0.248%. The Percent Effect in assay [6] is 12.8%; in the assay listed under Homo sapiens, 7.88%; in assay [7], 6.45%; in assay [8], 13.6%; in assay [9] it was -6.35%.

Take `CCCc1noc(CCC(=O)N2CCCC2c2ccsc2)n1` (stereo unspecified): the Percent Effect in [1] was -3.59%; in assay [2], -55.7%; in assay [3], 0.791%; in assay [4], 6.07%; in the assay with Trypanosoma cruzi it was 1.6%; in assay [5], -2.28%. The Percent Effect is -0.409% in [6]; -2.86% in the assay listed under Homo sapiens; -2.46% in assay [7]; -1.27% in [8]; -4.16% in [9].

For the molecule `CN(C)c1ccc(CCNC(=O)NCc2ccc(N(C)C)nc2)cc1`, the Percent Effect is -3.23% in assay [1]; 13.5% in [2]; 0.0846% in assay [3]; 11.2% in [4]; 1.98% in the assay on Trypanosoma cruzi; -5.21% in assay [5]. The Percent Effect in assay [6] was -4.14%; in the assay listed under Homo sapiens, 5.54%; in assay [7], 7.39%; in [8], 18.5%; in assay [9] it was -9.13%.

On to `CCOc1ncccc1NC(=O)c1sccc1C`, for which the Percent Effect was -2.31% in assay [1]; -1.39% in [2]; 2.84% in assay [3]; -14.7% in assay [4]; -4.57% in the assay with Trypanosoma cruzi; 2.21% in assay [5]. Also, the Percent Effect was 23.2% in assay [6]; -6.94% in the assay listed under Homo sapiens; 4.21% in [7]; 7.69% in assay [8]; 4% in [9].

For the molecule `Cc1nnc2n1CCN(C(=O)c1cc(Cl)c(Cl)n1C)C2`, the Percent Effect in [1] was -1.98%; in assay [2], 5.26%; in [3], -1.75%; in assay [4], 6.76%; in the assay with Trypanosoma cruzi, 2.63%; in assay [5] it was -1.53%. For the same molecule, the Percent Effect is 0.501% in [6]; -1.85% in the assay filed under Homo sapiens; -1.47% in assay [7]; 7.32% in [8]; -1.57% in assay [9].

Regarding `CCn1cnnc1CNC(=O)NC(C)C(C)C` (stereo unspecified), the Percent Effect in assay [1] was -4.76%; in assay [2] it was 13%; in [3], 3.19%; in assay [4], 7.03%; in the assay on Trypanosoma cruzi, -4.68%; in assay [5], 0%. The Percent Effect is 12.5% in assay [6]; 22.8% in the assay listed under Homo sapiens; 2.91% in assay [7]; 7.32% in [8]; -1.46% in assay [9].

Consider `N#Cc1ccnc(N2CCN(C(=O)NC3CCS(=O)(=O)C3)CC2)c1` (stereo unspecified), for which the Percent Effect was -2.8% in [1]; 16.2% in assay [2]; -36.1% in [3]; 7.69% in assay [4]; -0.464% in the assay on Trypanosoma cruzi; -0.185% in assay [5]. For the same molecule, the Percent Effect was 9.87% in [6]; 14.6% in the assay listed under Homo sapiens; 7.92% in [7]; 23.2% in assay [8]; -5.46% in [9].

`CCn1cnnc1CNC(=O)N1CCN(c2cccs2)CC1`: the Percent Effect in assay [1] was -8.91%; in [2], 5.2%; in assay [3], -16.1%; in [4] it was 14.9%; with Trypanosoma cruzi it was 14.2%; in assay [5], 1.78%. Besides, the Percent Effect in assay [6] is 24.3%; in the assay filed under Homo sapiens, 7.4%; in [7], 26.2%; in assay [8] it was 12.2%; in assay [9], -5.95%.
